Reference: PubChem BioAssay AID1345082 (National Center for Advancing Translational Sciences (NCATS), 2018)
Hit rate of the full screen: of about 94,000 compounds, about 4,000 (4.3%) were called active. About 29% were inconclusive and are not listed. This excerpt belongs to a sample that is enriched for actives. Values without a mark were called inactive. The call rests on the fitted dose curve; in most records, active means well fitted inhibition curve with a large enough effect; inconclusive means small, poorly fitted or top-dose-only effect; inactive means no such curve, though single readings can be large or run the other way.

Assay: Cytotoxic Profiling in NIH 3T3 Cell Line of Diverse Libraries Using Quantitative High-Throughput Screening; further: nearly all actives have a fitted effect of over 55% in size
Settings: NIH 3T3 viability, CellTiter-Glo ATP luminescence, 48-72 h; series mostly up to 96.7 µM; activity change, negative = cytotoxicity: at the top concentration
Method in brief: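 First NIH 3T3 cells are plated at 400 cells/well; next compound is pinned in; then plates incubate 48 or 72 hr at 37 °C; finally CellTiter-Glo is added and luminescence read after 10 min.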
On the % scale 0 is the no-effect control and ±100 the full control effect; potency means the concentration at half of the fitted maximal effect.

Structure (SMILES) | activity change, negative = cytotoxicity | Potency
Cc1cccc(OCCc2noc(C3CCCN3C(=O)c3ccnn3C)n2)c1 (stereo not given) | -15.3% | 
CCN1CCc2[nH]cnc2C12CCN(C(=O)C1CCc3ccccc3C1)CC2 (stereo not given) | -24.9% | 
COCc1cccc(-c2n[nH]c3c2CC(=O)N(c2ccccc2)C3)c1 | -29% [at 138 µM] | 
O=C(c1cn[nH]c1)N1CC2(CN(Cc3cccc(Cl)c3)CC2COc2ccccc2)C1 (stereo not given) |  | 79.4 µM (active)
COc1cccc(CN2CCN(C(=O)c3cnc4ccccn4c3=O)CC2=O)c1 | -20.9% | 
CC(=O)N1CCN(C(=O)c2ccc3nc(-c4ccncc4)oc3c2)CC1 | -10% | 
CCOC(=O)C1=CN(CC(=O)NCCc2ccc(Cl)cc2)S(=O)(=O)N=C1C | -14.8% | 
CCOC(=O)C1CCCN(C(=O)c2ccc3oc(-c4ccccn4)nc3c2)C1 (stereo not given) | -25.6% | 
Cc1cc(C(=O)N2CCCC(Cc3noc(-c4cccnc4)n3)C2)nn1C (stereo not given) | -1.02% | 
O=C(c1ccc(F)c(F)c1)N1CCC([C@@H]2CNC[C@H]2CO)CC1 | -0.844% | 
COc1ccc(NC(=O)O[C@@H]2CO[C@H]3[C@@H]2OC[C@@H]3NC(=S)Nc2cccc3ccccc23)cc1 | -30.5% | 
O=C1c2cc(N3CCOCC3)nc(-c3cccnc3)c2CN1C1COC1 |  | 8.91 µM (active)
CC(C)N1CC2(C1)C(=O)N(Cc1cccc(Cl)c1)C(=O)[C@@H]1C[C@@H](O)CN12 | -3.82% [at 174 µM] | 
Cn1c([C@H]2CCN(C3CCOCC3)C2)nc2ccccc21 | -5.14% [at 230 µM] | 
COc1ccc(C2Cn3cnc(C(=O)N4CCC(C(=O)NC5CCCC5)CC4)c3CO2)cc1 (stereo not given) | -13.7% | 
COc1cccc(C(=O)N2CCC(c3nn(-c4ccccc4)c(=O)[nH]3)CC2)c1 | -22.9% | 
O=C1Cc2c(-c3ccc(CO)cc3)n[nH]c2CN1CC1CCOCC1 |  | 79.4 µM (active)
O=C1NCc2ccccc2CC12CCN(Cc1ccc(CO)o1)C2 (stereo not given) | -2.07% | 
Cc1cc(N)n(CC(=O)N[C@@H]2COCC[C@@H]2OCc2c(C)noc2C)n1 | -6.92% | 
COCC1CN(C)CC12CCN(C(=O)C1CCOCC1)CC2 (stereo not given) | -0.42% | 
Cc1noc([C@@H]2CN(S(=O)(=O)c3cccs3)C[C@H]2C(N)=O)n1 | -16.9% | 
COC(=O)[C@@H]1C[C@H](NC(=O)c2c(Cl)cccc2Cl)CN1C | 0.966% | 
O=C(NC[C@H]1O[C@H](Cc2cc(-c3ccccc3)on2)CC[C@@H]1O)C1CCC1 | -24.2% [at 174 µM] | 
CC(=O)NC1CC2(CCN(C(=O)CCC(=O)O)CC2)c2ccccc21 (stereo not given) | 2.38% | 
COc1ccc(CNC(=O)C[C@@H]2CCNC[C@@H]2Cc2cc(-c3ccc(C(C)(C)C)cc3)on2)cc1OC |  | 25.1 µM (active)

Structure (SMILES) | activity change, negative = cytotoxicity | Potency
Cc1ccc(S(=O)(=O)Nc2ccc(C)n(CC(=O)NCc3cccc(F)c3)c2=O)cc1 | 0.908% | 
OC[C@@H]1O[C@H](CNC2CCOCC2)[C@H](N2CCc3ccccc3C2)[C@@H]1O | -17.5% | 
O=C(C1CCN(Cc2ccccc2-c2ccccc2F)CC1)N1CCC(c2ccccc2)CC1 |  | 31.6 µM (active)
O=C(NCc1ccc(F)c(F)c1)c1ccc2nnc(-c3cccnc3)n2c1 | -18.6% | 
CC#CCn1cc2c3c(cccc31)[C@H](CC(C)C)N[C@H](C(=O)NCc1ccccc1OC)C2 |  | 31.6 µM (active)
CC(C)c1noc(-c2ccn3c(CNC(=O)c4ccc5ccccc5n4)nnc3c2)n1 | 0.0071% | 
COc1ccc(NC(=O)N2CCCC(Cc3noc(-c4ccccc4)n3)C2)cc1 (stereo not given) |  | 35.5 µM (active)
COc1ccc(-c2noc(-c3nnn4c3COC(c3ccc(F)cc3)C4)n2)cc1 (stereo not given) | -4.85% | 
Cc1cc(C)cc(-c2ccc(CN3CCCC(NC(=O)c4ccccc4)C3)cc2)c1 (stereo not given) |  | 22.4 µM (active)
Cc1noc(C)c1[S+](=O)([O-])N1CCC2(CC1)C(=O)NN=C2c1cccnc1 | -26.3% | 
COc1ccc(CN2CCC3(CC2)OCCN(Cc2ccccc2F)C3=O)cc1O | -17.7% [at 138 µM] | 
CN(CC1CCOCC1)C(=O)c1ccc(Cl)cc1 | -0.189% | 
COc1ccc(C(=O)NCc2nnc3cc(-c4nc(C)no4)ccn23)cc1 | -12.2% | 
COC(=O)CNC(=O)C1CCN(Cc2ccccc2-c2ccccc2F)CC1 | -18.2% | 
COc1ccccc1Nc1ccnc(N2CCC(N[S+](=O)([O-])c3cccs3)CC2)n1 |  | 31.6 µM (active)
CC(=O)N1CCCN(C(=O)C2CCCCN2Cc2ccc(-c3ccsc3)cc2)CC1 (stereo not given) | -22.7% | 
Cc1cc(CNC(=O)C2CCCN(C3CCN(CCc4ccccc4)CC3)C2)on1 (stereo not given) | 0.71% | 
CCn1cc(C(=O)N2CC(COC)C3(CCNCC3)C2)cn1 (stereo not given) | -10.5% | 
Cc1cc(C(=O)N2CCn3nc(C(=O)Nc4ccccc4)cc3C2)cc(=O)[nH]1 | -5.94% | 
O=C1C(N2CCN(S(=O)(=O)c3ccccc3)CC2)CCN1CCc1ccccc1 (stereo not given) | -29.8% | 
CN(Cc1cccc(C(F)(F)F)c1)Cc1cccc(C(F)(F)F)c1 | -4.01% | 
COc1ccc(C2Cn3cnc(-c4nc(-c5ccc(OC)cc5OC)no4)c3CO2)cc1 (stereo not given) |  | 20 µM (active)
CC1CCC2(CC1)OCC(C(=O)NCc1ccc3c(c1)OCO3)N2C(=O)c1ccccc1F (stereo not given) |  | 20 µM (active)
O=C(C1CCCCC1)N1CCCC(n2cc(-c3nc(-c4ccccc4)no3)nn2)C1 (stereo not given) | -29.6% | 
Cc1noc(C2CC3(CCN(C(=O)c4cccnc4C)CC3)CN2C)n1 (stereo not given) | 1.03% | 
